A number with no mark means an inactive call. The source made the active and inactive calls.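 The calls were made as follows: active = viability at or under a set limit in both replicates, limit being median viability minus 3 SD (cut at about 48% in these data, passing the limit was not always enough); inconclusive = at or under the limit in just one replicate; inactive = at or above the limit in both replicates.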
Test: growth inhibitors of H69AR lung tumor, primary screen, human, duplicate replicates (AID 580);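 also: 100% = mean luminescence of untreated wells and 0% = no signal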
Conditions: H69AR lung tumor cells viability, ATP luminescence, 72 h; at 10 µM; active compounds read low

| SMILES | viability |
| --- | --- |
| COc1ccc(-c2noc(COc3ccc4ccccc4c3Br)n2)cc1OC | 80.8% |
| CC(=O)c1ccc(NC2OC(C)C(O)C(O)C2O)cc1 (stereo not given) | 91.3% |
| CSc1nc(C)cc(OCC(=O)N2CCOCC2)n1 | 92.7% |
| O=C(CCCn1c(=S)[nH]c2ccccc2c1=O)N1CCCCC1 | 96.8% |
| CN(C(=O)c1ccccn1)c1nnc(-c2ccncc2)s1 | 108% |
| CC(C)(C)OC(=O)N1CC(O)CC1C(=O)OCC(=O)c1ccc(Cl)cc1 (stereo not given) | 84% |
| Cc1csc(SCc2nc3sc4c(c3c(=O)[nH]2)CCC4)n1 | 87.8% |
| CCC(C)NC(=O)CC1Oc2ccc(C)cc2NC1=O (stereo not given) | 91.7% |
| CCSc1nc(C)nc2c1oc1ccccc12 | 97.7% |
| CC1=C(C)[N+](=O)C2CCCCC2N1[O-] (stereo not given) | 94.4% |
| O=c1[nH]c2c(s1)C(c1ccco1)C1C3CCC(C3)C1S2 (stereo not given) | 78.8% |
| CC1CCCCC1NC(=O)C1CCN(C(=O)NC2CCCCC2)CC1 (stereo not given) | 102% |
| COc1cccc(OC)c1C(=O)N1CCN(S(=O)(=O)c2ccc(C)cc2)CC1 | 91.4% |
| Cc1nnc(SCc2cc(=O)[nH]c(N3CCCCC3)n2)s1 | 94.1% |
| CCc1[nH]nc2c1C(c1cccc(OC(=O)N3CCOCC3)c1)C(C#N)=C(N)O2 (stereo not given) | 89.5% |
| CS(=O)(=O)c1ccc2nc(NC(=O)c3cccs3)sc2c1 | 45% (active) |
| COc1ccc(C(=O)N2CCN(S(=O)(=O)c3cc(Cl)ccc3OC)CC2)cc1 | 103% |
| COC(=O)c1cccc(NC(=O)Cc2coc3cc(OC)ccc23)c1 | 94.2% |
| CCOC(=O)N1CCN(C(=O)CN2C(=O)COc3ccc(C)cc32)CC1 | 94.2% |
| CCNc1nc(N2CCCCC2)nc(-n2nnc(C(=O)OCC)c2C)n1 | 95.7% |

| SMILES | viability |
| --- | --- |
| O=c1c2c3nc4ccccc4nc3n(CC3CCCO3)c2ncn1CCc1ccccc1 (stereo not given) | 70.4% |
| COc1ccc(CC(NC(C)=O)C(=O)NC2CCN(C(=O)Nc3ccc(C#N)cc3)CC2)cc1OC (stereo not given) | 94.2% |
| O=S(=O)(c1ccc(Br)s1)N1CCCCC1 | 94% |
| C/C(N)=C(/C#N)C(=O)COC(=O)c1cc(C)n(-c2ccc(F)cc2)c1C | 98.1% |
| COc1cccc(Nc2cc(C)nc3ccccc23)c1 | 74.4% |
| O=S(=O)(c1ccc(-c2csc(-c3cccnc3)n2)cc1)N1CCCCC1 | 84.2% |
| O=C(O)CCc1ccc(-c2ccc(Br)cc2)n1CC(=O)O | 101% |
| COc1ccc(N(CC(=O)NC2CCCC2)C(=O)Cn2nnc(-c3ccc(C)cc3)n2)cc1 | 89.1% |
| CCOc1cc(C(=O)N(C)c2ccccc2)cc(OCC)c1OCC | 89.2% |
| COc1ccc(C(=O)Nc2ccc(C)cn2)c(OC)c1 | 85.4% |
| CN(C)c1nc(SCCOC(=O)c2ccccc2)nc(N(C)C)n1 | 101% |
| NC(=O)C1CCN(CC(=O)N2c3ccccc3CCc3ccccc32)CC1 | 93.9% |
| CCCC(c1nnnn1Cc1ccc(OC)cc1)N1CCN(c2ccccc2OC)CC1 (stereo not given) | 90% |
| CCN1C(=O)c2cccc3c(NC(=O)c4ccc5c(c4)OCCO5)ccc1c23 | 52.2% |
| CCN1C(=O)Cc2cc(S(=O)(=O)N3CCOCC3)ccc21 | 98% |
| CCOc1ccccc1NC(=O)CN(c1ccc(C)cc1)S(=O)(=O)c1c(C)noc1C | 81% |
| O=C(OCCCN1CCCC1)C1(c2ccccc2)CCCC1 | 88.6% |
| COCCn1c(NCc2ccc(C)cc2)nc2c1c(=O)[nH]c(=O)n2C | 107% |
| CCCN1C2CCCC1CC(NC(=O)Nc1cccc(C(C)=O)c1)C2 (stereo not given) | 94.3% |
| O=C(COC(=O)c1ccccc1O)Nc1ccc(OC(F)F)cc1 | 93.2% |

Reference: PubChem BioAssay
